TDP1 cell CPT: growth inhibition of DT40 Tdp1-/-;hTDP1 cells with camptothecin (screen for TDP1 inhibitors); chicken DT40 Tdp1-/-;hTDP1 cells + 20 nM CPT, ATP luminescence, 48 h; Potency, µM (highest dose often 46.2 µM), for inactives: top-dose activity change, negative = growth inhibition, actives largely listed as inhibitors; AID 686979; actives 12% (n = 420,000); also: potency is read from the fitted curve at half-maximal effect; nearly all actives have a fitted effect of over 55% in size
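Chicken DT40 Tdp1-/- cells complemented with human TDP1, 400 cells/well, exposed to compounds plus 20 nM camptothecin for at least 48 h at 37 C; viability read as ATP content by CellTiter-Glo luminescence.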
HT1080 IDH1KD tx: toxicity to HT-1080 IDH1 knockdown cells (counter line); HT-1080 IDH1 knockdown viability, ATP luminescence, 48 h; Potency, µM (titrated, usually from 46.1 µM), without a hit: top-dose activity, negative = toxicity, most hits filed as cytotoxic; actives 2% (n = 360,000); AID 686971;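 also: potency is read from the fitted curve at half-maximal effect; 0% = DMSO wells and -100% = cell-free medium wells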
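Using the IDH1-knockdown HT-1080 line run in the same batch and compound series as the NT line, viability after 48 h at 37 °C was determined by CellTiter-Glo luminescence and expressed as % activity.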
HT1080NT lethal: kills 2HG-producing HT-1080-NT fibrosarcoma cells | HT-1080-NT fibrosarcoma viability, CellTiter-Glo ATP luminescence, 48 h | Potency, µM (series often up to 46.1 µM), for inactives: at the highest dose activity, negative = less viability, actives largely listed as cytotoxic | actives 1.6% (n = 360,000);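 also: NT is the 2HG producing partner of a matched IDH1 knockdown line; potency is read from the fitted curve at half-maximal effect; 0% = DMSO-treated cells and -100% = media-only wells without cells; nearly all actives have a fitted effect of over 55% in size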
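A 48-hour cytotoxicity screen used HT-1080-NT cells plated 2 hours before compound delivery. ATP-based CellTiter-Glo luminescence measured viability, normalized to DMSO and no-cell controls.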
IL1B secr inh: inhibitors of inflammasome signaling (IL-1 beta secretion); actives 4.7% (n = 360,000); activity change, % at 57.5 µM; THP-1 LPS/ATP IL-1B secretion, AlphaLISA, 16 h; active compounds read low; in the data active = activity change below about -50%; inconclusive = mostly about -30% to -49%
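Secreted IL-1B measured by AlphaLISA bead assay after 16 h compound exposure of THP-1 cells; compounds (final up to 57.5 uM) added 1 h before LPS (250 ng/mL) and ATP (1.25 mM) stimulation; lower signal means less secretion.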
TDP1 cell noCPT: qHTS for Inhibitors of human tyrosyl-DNA phosphodiesterase 1 (TDP1): qHTS in cells in absence of CPT; DT40 Tdp1-/- hTDP1 cells, no CPT, ATP luminescence, 48 h; Potency, µM (series often up to 46.2 µM), without a hit: top-dose activity change, negative = growth inhibition, actives largely listed as inhibitors; actives 15% (n = 420,000); AID 686978, 2013; also: potency is read from the fitted curve at half-maximal effect; nearly all actives have a fitted effect of over 55% in size
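No-CPT arm: Tdp1-/-;hTDP1 DT40 cells (400/well) plus compounds, incubated ≥48 hr at 37 °C. Readout CellTiter-Glo luminescence.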
Numbers without * were called inactive; i = inactive; ? = inconclusive; · = no result given. Shown are actives, neighbours in structure and some others; about 19% of the full set was active somewhere. Unless noted, calls follow the shape of the dose curve; as a rule, active = well fitted curve in the direction sought with a large enough effect; inconclusive = small, poorly fitted or top-dose-only effect, or another doubt; inactive = no such curve, though single readings can be large; an effect the other way counts as inactive or inconclusive. Unless noted, % is scaled to controls: 0 for no effect and ±100 for the full control effect.

SMILES	TDP1 cell CPT	HT1080 IDH1KD tx	HT1080NT lethal	IL1B secr inh	TDP1 cell noCPT
COc1ccc(-n2cc(CNCCCn3ccnc3)c(-c3cccc(F)c3)n2)cc1	?	?	-25%	?	-21%
CN1C=C/C(=C\c2cc[n+](C)c3ccccc23)c2ccccc21	0.21µM*	6.5µM*	?	-71*	0.0082µM*
CCc1ccc(CNC(=O)c2cnc3c(C)cccn3c2=O)cc1	6%	·	·	·	?
O=C(Nc1cccc(S(=O)(=O)Nc2ccc(Cl)cc2)c1)c1cc2c(s1)CCCC2	?	21µM*	21µM*	-81*	?
CCCOc1ccc(F)cc1-c1cc(C(=O)NCc2ccco2)[nH]n1	?	17%	8%	-17	?
c1ccc2c(c1)OCC(c1nn3c(Cn4nnc5ccccc54)nnc3s1)O2 (configuration not stated)	26µM*	-7%	-23%	-18	?
COc1ccccc1NC(=O)c1ccc(NC(=O)COC(=O)c2cncc(Br)c2)cc1	8%	9%	4%	0	12%
COC(=O)CCNC(=O)N1CCN(c2nnc(C)c3c(C)n(-c4ccc(Cl)cc4)nc23)CC1	-6%	·	·	·	3%
CN(C)c1ccc(/C=C2\N=C(c3ccc(Cl)c([N+](=O)[O-])c3)NC2=O)cc1	?	3%	-1%	-3	10µM*
CC1=CC(C)(C)NC(=S)N1CCO	-10%	16%	7%	-5	-32%
O=C1CSC(=NC2CCCCC2)N1	23µM*	-1%	1%	-96*	18µM*
O=S(=O)(Nc1ccc(O)c2ccccc12)c1ccc(F)cc1	12µM*	-16%	-17%	16	9.2µM*
COc1ccc2oc(C(=O)N(C)Cc3ccc4c(c3)OCCO4)c(C)c2c1	?	-2%	0%	-5	?
COc1ccc(S(=O)(=O)NCCc2csc(-c3ccc(F)cc3)n2)cc1F	23µM*	·	·	·	26µM*
Cc1ccc(N(C(=O)c2snc(C(N)=O)c2N)C(C(=O)NCC2CCCO2)c2ccc(C)o2)c(C)c1 (configuration not stated)	18µM*	-25%	0%	?	16µM*
COc1ccc(CCCc2nnc(SCC(=O)Nc3nc(C)cs3)n2C)cc1C	?	-20%	-1%	-5	26µM*
COc1cccc(CNC(=O)CCNS(=O)(=O)c2cccs2)c1	2%	8%	10%	1	-20%
COc1ccccc1C(=O)NCC(=O)NCCC(c1ccccc1)c1ccccc1	15µM*	-5%	0%	5	16µM*
CCOC(=O)c1c(C)[nH]c(C)c1S(=O)(=O)N1CCCC(C(=O)N2CCN(c3cccc(Cl)c3)CC2)C1 (configuration not stated)	21µM*	·	·	·	21µM*
COCCCNC(=O)CCc1c(C)nc2nc(-c3cc(OC)cc(OC)c3)nn2c1C	7%	·	·	·	-5%
O=C(Nc1ccncc1)C1COc2ccccc2O1 (configuration not stated)	?	-7%	-4%	-10	-30%
CSc1nc(N)c(C(=O)Nc2ccc([N+](=O)[O-])cc2)s1	-9%	21%	12%	-75*	?
Cc1cc(C(=O)CSc2nnc3ccccn23)c(C)n1-c1ccccc1	?	-3%	-2%	5	23µM*
O=C(CCNC(=O)c1ccccc1Cl)NN=Cc1ccccc1[N+](=O)[O-]	?	1%	-2%	-9	?
COc1ccc(NC(=O)c2cc(-c3ccc(OC)c(OC)c3)nc3ccccc23)c(OC)c1	29µM*	-28%	-6%	6	16µM*
SMILES	TDP1 cell CPT	HT1080 IDH1KD tx	HT1080NT lethal	IL1B secr inh	TDP1 cell noCPT
CC1(C(=O)NCc2cccc3ccccc23)CCN1CCc1ccccc1 (configuration not stated)	?	?	?	9	18µM*
COCCNC(=O)c1cccc(Nc2nc(-c3ccccc3)c3cc(Cl)ccc3n2)c1	15µM*	?	-23%	-52*	9.2µM*
CN(C(=O)Cn1cc(S(=O)(=O)Cc2ccccc2Cl)c2ccccc21)c1ccccc1	21µM*	·	·	·	21µM*
CSc1ccc(C(O)c2ncc(-c3cccc(F)c3)[nH]2)cc1 (configuration not stated)	15µM*	-13%	4%	0	?
Cc1ccc(S(=O)(=O)c2cc3c(=O)n4ccccc4nc3n(Cc3ccco3)c2=N)cc1C	?	4%	2%	-24	?
CCOC(=O)C1CCCN(S(=O)(=O)c2csc(C(N)=O)c2)C1 (configuration not stated)	?	·	·	·	15µM*
COc1ccc(N2CCN(C(=O)c3cccnc3SCc3cccc(Br)c3)CC2)cc1	?	-14%	-9%	?	?
COc1cc2nc(N(CCN(C)C)C(=O)c3ccc4ccccc4c3)sc2cc1OC	-21%	1%	14%	-13	-3%
CN(C(=O)c1nn(C)c2c1CSc1ccccc1-2)c1ccc(F)cc1	-21%	0%	0%	0	-2%
COC(=O)c1c(NC(=O)C(C)(C)C)csc1C	-3%	3%	3%	2	-6%
CCN(CC)CCOC[C@H]1O[C@@H](O)[C@H](OCCN(CC)CC)[C@@H](O)[C@@H]1O	-2%	·	·	·	-3%
COc1ccccc1Cc1c(-c2ccco2)nc2c(C)cc(Br)cn12	2.9µM*	3.7µM*	3.3µM*	-13	5.8µM*
COc1ccc(-c2csc3nc[nH]c(=O)c23)cc1OC	0%	4%	5%	6	3%
O=[N+]([O-])c1cc(S(=O)(=O)N2CCCC2)ccc1NN=C1CCCCC1	-15%	9%	16%	-2	-16%
CC(C)Oc1ccc(C(=O)OCC(=O)NC2CCCCCC2)cc1	?	-9%	-6%	18	16µM*
C/C(=N\NC(=O)c1nnn(-c2nonc2N)c1C(C)C)c1cc(C)sc1C	?	-21%	-20%	-10	?
CCc1nnc2c(N3CCN(c4cc(Cl)ccc4C)CC3)nc3ccccc3n12	-5%	·	·	·	-13%
CC1=CCC2C(=O)N(c3cccc(C(=O)N(C)C4CCCCC4)c3)C(=O)C2C1 (configuration not stated)	-29%	1%	5%	-21	-25%
Cc1ccc(NC(=O)C(C)OC(=O)Cc2c[nH]c3ccccc23)cc1 (configuration not stated)	-47%	-15%	-13%	19	-29%
CCOC(=O)C1CCN(C(=O)COc2ccc(Br)cc2Br)CC1	-19%	-3%	-27%	-66*	-6%
COc1ccc(OC)c(-c2cc(C(=O)Nc3cc(C)on3)no2)c1	-19%	2%	15%	7	-3%
N#Cc1ccc(COC(=O)c2cnc(Cl)c(Cl)c2)cc1	17%	1%	1%	-88*	-19%

Assay outcomes as filed in PubChem BioAssay.
